Source: the supplement of paper PMC6555819

How the values were obtained:
Experiment in all cases: PBM binding z-score (relative to random genomic background probes); higher = stronger binding; sequences stand for … in GC…GCGATTGACAGCGTAGAATGAAGG
[1] = system: RARb homodimer (NR concentration 270 nM)
Method in brief: (§1)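 Probes were double-stranded and carried 34-nt variable regions with direct-repeat seeds, single-nucleotide variants, half-site ablations and random human genomic background sequences, printed on custom Agilent 4×180K protein-binding microarrays. Arrays were incubated 1 h with ligand-free nuclear receptor dimers in PBS pH 7.4, 2% milk, 0.02% Triton X-100, 1 mM DTT, 0.2 mg/mL BSA and 0.4 mg/ml salmon testes DNA. Antibodies against each partner (one per run) detected binding, and scanned fluorescence was regression-normalized. Binding z-scores use the random background probes as reference.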

[2] = system: RARg:RXRa (NR concentration 270 nM, RXRa partner concentration 90 nM)
Method in brief: as §1

[3] = system: RARg homodimer (NR concentration 270 nM)
Method in brief: as §1

[4] = system: RXRa DBDmut IVT, anti-RXR (DBD mutation: RXRa K156A/R161A, NR concentration 90 nM)
Method in brief: as §1

[5] = system: RXRa homodimer (NR concentration 180 nM)
Method in brief: as §1

[6] = system: THRa:RXRa (NR concentration 90 nM, RXRa partner concentration 90 nM)
Method in brief: as §1

[7] = system: THRa homodimer (NR concentration 90 nM)
Method in brief: as §1

[8] = system: VDR homodimer (NR concentration 270 nM)
Method in brief: as §1

| Sequence | PBM binding z-score [1] | PBM binding z-score [2] | PBM binding z-score [3] | PBM binding z-score [4] | PBM binding z-score [5] | PBM binding z-score [6] | PBM binding z-score [7] | PBM binding z-score [8] |
| --- | --- | --- | --- | --- | --- | --- | --- | --- |
| TCTCGGAGGACACGAAGGTCAGAGCGTTCCAGAG | 3.79 | 3.32 | 3.84 | 0.548 | 1.94 | 2.99 | 0.835 | 1.2 |
| CGTCCAAGGTCTAAGGTCAGTGAAGAGATGACGG | 3.66 | 3.47 | 4.02 | 1.14 | 3.1 | 3.65 | 3.24 | 1.1 |
| ATCGACAGGTCGTGAGGTGAGTATACAGAAAGGC | 1.39 | 2.07 | 1.67 | 0.0757 | 2.17 | 2.38 | 1.28 | 0.435 |
| TCTATTAGTTGAAGGGGAACCGACGAGTCCGTTT | 0.0488 | 0.44 | 0.17 | 2.05 | 0.673 | 0.226 | 0.565 | 1.61 |
| CCTACTGGGCCAAAAAGGTCGTTGATGCCGATAA | 1.92 | 1.18 | 0.763 | 0.0571 | 1.38 | 1.26 | -0.297 | 1.13 |
| CCAGACAGGTGAAAGGTTACTCAGTCTGGTACGC | 1.91 | 3.02 | 1.52 | 0.385 | 4.22 | 1.72 | 0.13 | 0.149 |
| CGAACGAGTGCATGAGTTGATAGCAAATGCCGAT | -0.322 | 0.343 | 0.307 | 3.2 | 0.414 | -0.0112 | -0.726 | 2.6 |
| ACAGACAGGCGAGTGAAGGTAACTCAGCTGGACG | -0.318 | -0.0341 | -0.0147 | -0.699 | 0.296 | 0.0808 | -0.312 | -0.484 |
| ATCTCTAGGTAAAAGTTCATTGAATCCCGAGGAT | 2.65 | 2.61 | 2.06 | 1.89 | 2.82 | 1.87 | 0.281 | 3.33 |
| GGAACGAGGGCAAAGTTAATAGCATCTGTCGACG | 1.24 | 1.77 | 1.99 | 2.78 | 1.55 | 1.27 | -0.176 | 1.31 |
| ACTATTAGTTGACTTAGGGCTACCGATACGACGC | -0.0045 | 0.457 | 0.61 | 0.644 | 0.257 | 1.21 | 0.349 | 0.385 |
| GGACCGAGGGCATTCGAGTTGATAGCATGGCGAT | 0.78 | 1.2 | 1.14 | 2.61 | 0.753 | 3.46 | -0.46 | 3.18 |
| GCAGACGGGTGAAACGCAGGTAACTCAGGGTGGC | -0.28 | 0.482 | -0.283 | -1.07 | 0.49 | 1.3 | -0.706 | -0.68 |
| TCTTGTAGATCGAAGGTTAAGAAAGCCGAAGCCT | 0.0841 | 0.243 | -0.136 | 0.423 | 0.859 | 0.418 | -0.559 | -0.284 |
| CTCGAAAGGTCGGTTGAGGTGGGTATACGGATAA | 1.83 | 2.28 | 2.25 | 0.695 | 1.86 | 4.1 | 0.422 | 1.06 |
| CCTAATGGGCCATCAGGTCATTGATATCAACGTT | 2.76 | 2.27 | 2.23 | 0.496 | 1.39 | 3.38 | 2.92 | 1.57 |
| CCGACAGGGGCAAGGTTACCATAACGCACAGCCA | 1.43 | 1.58 | 1.94 | 0.0606 | 1.58 | 1.37 | 0.432 | 0.707 |
| GATACAGGGTCAGCTAGAGGCCAGAATATGGAAA | 3.01 | 6.5 | 4.78 | 1.32 | 4.12 | 3.04 | 0.498 | 1 |
| TAGCCTAGGTCAGATCTGGCCAGTATACGCTATA | 1.82 | 2.73 | 3.49 | -0.24 | 1.3 | 2.57 | -0.423 | -0.751 |
| AGAATGAGGTTATACGTAGATGAGGGAAGAAAGT | 0.964 | 1.74 | 1.17 | 1.8 | 2.24 | 2.26 | 0.843 | 0.924 |
| CGAACTAGGTCATCCAGGCCAGTGAATACATTGA | 3.18 | 4 | 4.59 | 2.18 | 2.85 | 3.23 | 1.19 | 1.33 |
| TCTGCTAGGTCAATTGGTCAGCTAACGAGCTGCC | 2.93 | 3.91 | 4.34 | 1.21 | 2.09 | 2.3 | -0.00918 | -0.473 |
| ATCTCTAGGTAACCAAGTTCGGTGAATGCCGAAC | 0.477 | 0.289 | 0.0649 | 0.0543 | 0.189 | 0.968 | 0.803 | 1.13 |
| CGTACTGGGCCATCAGGTCATTGATATCAACGTT | 2.7 | 2.08 | 2.17 | 0.587 | 1.44 | 3.17 | 3.18 | 1.98 |
| CATAAAGGGTCAGCTAGGCCAGAGTAGGGACGGC | 4.09 | 5.41 | 6.23 | 1.52 | 4.42 | 2.65 | 0.204 | 0.783 |
| GCTCGTAGATCAAGGTTAAGAAAGACTAAGCTAA | -0.0448 | 0.0431 | -0.0396 | -0.285 | 0.709 | 0.978 | -0.631 | -0.34 |

| Sequence | PBM binding z-score [1] | PBM binding z-score [2] | PBM binding z-score [3] | PBM binding z-score [4] | PBM binding z-score [5] | PBM binding z-score [6] | PBM binding z-score [7] | PBM binding z-score [8] |
| --- | --- | --- | --- | --- | --- | --- | --- | --- |
| TCTATTAGTTGATTAGGGCGACCGAAACAGCGGA | 0.492 | 0.141 | 0.348 | 1.14 | 0.378 | 0.191 | 0.249 | 0.212 |
| GCGACTGGGGCAGAGCAGGTTACCATAAGGTTGG | 0.826 | 0.0864 | 0.288 | -0.613 | 0.225 | 1.64 | -0.115 | -0.654 |
| CCTACTGGGTCATCAGGTCATTGATATCAACGTT | 4.25 | 5.07 | 5 | 2.14 | 4.38 | 3.97 | 3.17 | 3.06 |
| CGTCGAAGGTCAAGGTCAGTGAAAGAGACTCGAA | 5.05 | 6.76 | 7.33 | 2.59 | 6.08 | 3.98 | 2.07 | 1.98 |
| GCATATAGGTAATACACGGTGAAAGTCCGATTGT | 0.0641 | 0.309 | 0.397 | 0.18 | 0.407 | 1.23 | -0.424 | 0.0175 |
| ATCTCTAGGTAAGACTTAGTTCAGTGAAGAACGC | 1.05 | 0.21 | 0.357 | 0.325 | 0.128 | 0.798 | 0.858 | 0.617 |
| GCTCGGAGGACTAGGTCAGAGCTTTGTCCGTAGA | 1.4 | 0.32 | 0.804 | -0.871 | -0.228 | 0.731 | -0.465 | -0.906 |
| CCTAGTTGGACAGGAGGTCACACACCGGATATGA | 3.81 | 4.2 | 3.71 | 1.02 | 3.96 | 3.41 | 2.18 | 2.39 |
| GCTAGCAGGCCATTTGGGTCACTCATTGACGGGC | 1.77 | 0.783 | 1.14 | 0.292 | 0.477 | 1.69 | 0.799 | 0.121 |
| CTACCAAGGTGAGCAAGGTCGTTGATTACTATTC | 1.65 | 0.951 | 0.78 | 0.939 | 1.03 | 2.77 | 1.29 | 1.42 |
| GGAACGATGGCAAAGTTGATAGCATCTGTCGACG | -0.537 | -0.206 | 0.0205 | -0.199 | -0.104 | -0.533 | -1.03 | -0.827 |
| CTACCAACGTGAACAAGGTCGTTGATTACTATTC | 1.42 | 0.533 | 0.432 | 1.53 | 0.896 | 1.82 | 1.41 | 1.88 |
| CCGAGTAGGTGATGGGGCATTCAGGCAACGGTGA | 0.69 | 0.024 | -0.0731 | -0.961 | 0.074 | 0.211 | -0.0233 | -0.306 |
| TATCCTAGGTCATGCGGGCCAGTATAGTGTCGGC | 3.12 | 4.06 | 4.98 | 1.6 | 3.59 | 3.43 | 1.91 | 1.29 |
| CAAACTAGGTCACGGAGGTCAAAGTCCGTGCGTA | 5.44 | 7.06 | 7.31 | 3.08 | 7.23 | 4.74 | 3.58 | 5.9 |
| TTACCAAGGTGACAGGTCGTTGATGCACGCCTTG | 1.52 | 1.37 | 1.17 | 0.0135 | 1.61 | 2.19 | 1.19 | 0.797 |
| TCATATAGGTAAAGGTGCAAGTCGAACGATATGA | 0.0991 | 0.803 | 0.522 | 0.75 | 1.18 | 0.151 | -0.746 | 0.385 |
| CCAGACAGGTGAAAGGTAACTCAATCTGGTACGC | 1.19 | 1.48 | 0.946 | 0.203 | 2.39 | 1.1 | 0.0708 | -0.0474 |
| TCATATAGGTAATACAGATGAAAGTCGGCATCTA | -0.481 | 0.349 | 0.543 | 1.28 | 1.09 | -0.0206 | -0.254 | 0.0563 |
| CTCGAAAGGTCGTGCTAAGGTGAGTATACCAAAC | 3.37 | 6.03 | 4.31 | 2.01 | 5.25 | 4.61 | 1.79 | 1.29 |
| CTCGAAAGGTCGCTTGAGGTGAGTATACGGATAA | 2.86 | 3.95 | 3.9 | 1.89 | 3.66 | 5.16 | 1.09 | 0.912 |
| TAGCCTAGGTCATGCGGGCGAGTATAGTGTCGGC | 2.94 | 3.64 | 3.75 | 0.518 | 2.68 | 2.89 | 1.22 | 0.494 |
| AGTCAAAGTACACTAGGTAACGTAAGATTCAGCT | 0.288 | 0.245 | 0.909 | 1.11 | 0.318 | 0.479 | -0.0974 | 0.127 |
| TCTTGTAGATCAAAGGTGAAGAAAGCCGAAGCCT | 0.902 | 0.905 | 0.395 | 0.392 | 1.75 | 0.776 | -0.461 | -0.594 |
| CCTACTGGGCCATTCAGAGTTCATTGATCATATG | 2.64 | 2.54 | 1.23 | 2.26 | 1.28 | 1.12 | 0.0171 | 5.74 |
| GCTCGGAGGACAAGGTCAAAGCTTTGTCCGTAGA | 3.35 | 4.56 | 4.54 | 1.32 | 4.4 | 3.57 | 2.09 | 2.02 |
